Measurements as given in the supplement of paper PMC11732987, “Enantioselective OTUD7B fragment discovery through chemoproteomics screening and high-throughput optimisation” (Communications Chemistry, 2025).

Assays:
Test in all cases: log2 ratio of Biotin-Ahx-Ub-VS probe labelling (fragment/DMSO); higher = less target engagement (more negative = stronger competition), active = hit call of the paper (q ≤ 0.05, log2 ratio ≤ -1)
Conditions in all cases: compound concentration: 200 uM; treatment time: 3 h
[1] = molecular target: T1, OTUD6B (UniProt Q8N6M0)
T1 sequence (whole entry): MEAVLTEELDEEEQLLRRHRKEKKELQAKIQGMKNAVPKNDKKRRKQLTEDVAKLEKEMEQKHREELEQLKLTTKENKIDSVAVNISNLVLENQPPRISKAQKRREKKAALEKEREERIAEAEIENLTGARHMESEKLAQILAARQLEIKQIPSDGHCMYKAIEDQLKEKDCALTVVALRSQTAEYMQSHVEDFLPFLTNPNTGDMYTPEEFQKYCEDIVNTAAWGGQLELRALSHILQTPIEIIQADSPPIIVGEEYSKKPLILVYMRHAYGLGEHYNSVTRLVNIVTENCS
In short: (§1)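 HEK293T lysate, 495 µg per sample in Tris/CHAPS/IGEPAL buffer with protease inhibitors, was treated in triplicate with fragment at 200 µM or vehicle for 3 h and then with Biotin-Ahx-Ub-VS at 0.5 µM final for 1 h. Labelled DUBs were NeutrAvidin-enriched, digested with LysC and trypsin, and run by diaPASEF LC-MS/MS. Spectronaut label-free quantities were global-median-normalised, and values are average log2 fragment/vehicle ratios by unpaired t-test on proteins with ≥2 unique peptides.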

[2] = molecular target: T2, OTUD7B (UniProt Q6GQQ9)
T2 sequence (whole entry): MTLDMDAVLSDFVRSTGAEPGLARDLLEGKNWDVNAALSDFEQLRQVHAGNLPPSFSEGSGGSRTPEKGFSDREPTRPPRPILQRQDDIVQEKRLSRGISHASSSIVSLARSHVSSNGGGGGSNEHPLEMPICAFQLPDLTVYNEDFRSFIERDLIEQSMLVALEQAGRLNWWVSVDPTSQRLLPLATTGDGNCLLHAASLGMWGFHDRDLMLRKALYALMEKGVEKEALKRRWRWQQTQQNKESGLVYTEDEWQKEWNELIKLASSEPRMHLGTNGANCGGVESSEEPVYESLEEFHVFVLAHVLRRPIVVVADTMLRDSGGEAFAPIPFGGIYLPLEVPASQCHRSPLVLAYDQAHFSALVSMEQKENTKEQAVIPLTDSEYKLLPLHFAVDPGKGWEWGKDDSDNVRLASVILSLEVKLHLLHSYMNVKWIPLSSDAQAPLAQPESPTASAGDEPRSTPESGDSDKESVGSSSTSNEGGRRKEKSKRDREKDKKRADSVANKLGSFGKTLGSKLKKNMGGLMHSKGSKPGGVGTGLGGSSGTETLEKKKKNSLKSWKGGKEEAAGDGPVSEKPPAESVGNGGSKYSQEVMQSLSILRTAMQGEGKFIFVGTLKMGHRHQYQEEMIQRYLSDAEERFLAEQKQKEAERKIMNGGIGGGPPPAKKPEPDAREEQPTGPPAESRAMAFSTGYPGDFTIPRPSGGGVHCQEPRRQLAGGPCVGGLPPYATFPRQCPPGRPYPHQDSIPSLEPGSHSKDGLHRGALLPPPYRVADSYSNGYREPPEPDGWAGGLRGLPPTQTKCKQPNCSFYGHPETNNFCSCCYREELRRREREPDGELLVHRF
In short: as §1

[3] = molecular target: PRPF8 (UniProt Q6P2Q9)
In short: as §1

[4] = molecular target: T3, PSMD7 (UniProt P51665)
T3 sequence (whole entry): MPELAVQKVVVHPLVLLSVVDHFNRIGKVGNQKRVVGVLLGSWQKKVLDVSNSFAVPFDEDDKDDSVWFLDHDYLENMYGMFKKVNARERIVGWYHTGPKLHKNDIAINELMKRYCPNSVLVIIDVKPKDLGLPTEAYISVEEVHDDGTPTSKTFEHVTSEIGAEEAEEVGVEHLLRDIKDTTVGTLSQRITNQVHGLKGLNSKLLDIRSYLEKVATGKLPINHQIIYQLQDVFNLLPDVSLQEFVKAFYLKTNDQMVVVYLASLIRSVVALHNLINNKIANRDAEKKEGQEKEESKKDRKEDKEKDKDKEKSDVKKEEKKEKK
In short: as §1

[5] = molecular target: UCHL1 (UniProt P09936)
In short: as §1

[6] = molecular target: T4, UCHL3 (UniProt P15374)
T4 sequence (whole entry): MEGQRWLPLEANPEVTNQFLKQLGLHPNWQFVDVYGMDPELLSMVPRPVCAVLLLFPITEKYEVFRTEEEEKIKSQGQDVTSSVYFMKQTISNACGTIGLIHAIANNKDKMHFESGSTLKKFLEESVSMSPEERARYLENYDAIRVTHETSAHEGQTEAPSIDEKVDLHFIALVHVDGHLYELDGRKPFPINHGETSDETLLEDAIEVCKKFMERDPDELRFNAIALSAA
In short: as §1

[7] = molecular target: T5, UCHL5 (UniProt Q9Y5K5)
T5 sequence (whole entry): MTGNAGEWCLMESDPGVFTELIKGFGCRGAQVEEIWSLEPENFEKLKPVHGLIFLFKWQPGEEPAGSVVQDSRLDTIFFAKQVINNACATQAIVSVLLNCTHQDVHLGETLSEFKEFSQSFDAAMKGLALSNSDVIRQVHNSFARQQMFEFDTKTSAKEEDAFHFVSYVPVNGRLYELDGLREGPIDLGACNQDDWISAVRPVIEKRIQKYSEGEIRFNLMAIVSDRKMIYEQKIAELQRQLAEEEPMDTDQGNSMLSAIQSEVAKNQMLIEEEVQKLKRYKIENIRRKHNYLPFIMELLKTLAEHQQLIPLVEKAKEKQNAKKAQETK
In short: as §1

[8] = molecular target: USP10 (UniProt Q14694)
In short: as §1

[9] = molecular target: T6, USP15 (UniProt Q9Y4E8)
T6 sequence (whole entry): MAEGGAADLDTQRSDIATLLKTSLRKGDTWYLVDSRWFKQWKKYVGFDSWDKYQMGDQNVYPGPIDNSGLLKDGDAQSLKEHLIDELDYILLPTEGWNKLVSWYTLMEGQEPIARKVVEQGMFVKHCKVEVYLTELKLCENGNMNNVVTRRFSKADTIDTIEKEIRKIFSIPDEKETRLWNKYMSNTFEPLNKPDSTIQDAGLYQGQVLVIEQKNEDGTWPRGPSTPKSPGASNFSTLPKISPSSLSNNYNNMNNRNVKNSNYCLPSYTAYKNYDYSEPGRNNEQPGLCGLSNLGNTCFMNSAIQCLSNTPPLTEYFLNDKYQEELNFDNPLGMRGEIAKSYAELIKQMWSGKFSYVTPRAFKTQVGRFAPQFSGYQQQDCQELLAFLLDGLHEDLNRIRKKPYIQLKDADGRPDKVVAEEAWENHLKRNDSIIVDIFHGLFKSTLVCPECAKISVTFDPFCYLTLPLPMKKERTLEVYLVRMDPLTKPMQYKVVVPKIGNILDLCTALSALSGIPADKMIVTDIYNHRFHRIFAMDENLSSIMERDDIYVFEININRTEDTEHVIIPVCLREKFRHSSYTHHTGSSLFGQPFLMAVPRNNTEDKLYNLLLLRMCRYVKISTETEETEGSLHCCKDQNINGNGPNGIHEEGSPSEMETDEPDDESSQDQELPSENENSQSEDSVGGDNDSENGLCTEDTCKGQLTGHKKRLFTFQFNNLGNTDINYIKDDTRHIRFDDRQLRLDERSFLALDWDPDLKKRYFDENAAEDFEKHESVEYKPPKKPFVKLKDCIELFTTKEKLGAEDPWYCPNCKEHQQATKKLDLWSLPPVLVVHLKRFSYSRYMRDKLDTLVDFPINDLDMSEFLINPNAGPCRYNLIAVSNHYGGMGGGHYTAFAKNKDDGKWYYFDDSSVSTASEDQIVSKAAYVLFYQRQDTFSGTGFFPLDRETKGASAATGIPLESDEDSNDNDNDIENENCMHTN
In short: as §1

[10] = molecular target: USP16 (UniProt Q9Y5T5)
In short: as §1

Measured: log2 ratio of Biotin-Ahx-Ub-VS probe labelling

Chain of USP16 (Q9Y5T5 whole entry, looked up): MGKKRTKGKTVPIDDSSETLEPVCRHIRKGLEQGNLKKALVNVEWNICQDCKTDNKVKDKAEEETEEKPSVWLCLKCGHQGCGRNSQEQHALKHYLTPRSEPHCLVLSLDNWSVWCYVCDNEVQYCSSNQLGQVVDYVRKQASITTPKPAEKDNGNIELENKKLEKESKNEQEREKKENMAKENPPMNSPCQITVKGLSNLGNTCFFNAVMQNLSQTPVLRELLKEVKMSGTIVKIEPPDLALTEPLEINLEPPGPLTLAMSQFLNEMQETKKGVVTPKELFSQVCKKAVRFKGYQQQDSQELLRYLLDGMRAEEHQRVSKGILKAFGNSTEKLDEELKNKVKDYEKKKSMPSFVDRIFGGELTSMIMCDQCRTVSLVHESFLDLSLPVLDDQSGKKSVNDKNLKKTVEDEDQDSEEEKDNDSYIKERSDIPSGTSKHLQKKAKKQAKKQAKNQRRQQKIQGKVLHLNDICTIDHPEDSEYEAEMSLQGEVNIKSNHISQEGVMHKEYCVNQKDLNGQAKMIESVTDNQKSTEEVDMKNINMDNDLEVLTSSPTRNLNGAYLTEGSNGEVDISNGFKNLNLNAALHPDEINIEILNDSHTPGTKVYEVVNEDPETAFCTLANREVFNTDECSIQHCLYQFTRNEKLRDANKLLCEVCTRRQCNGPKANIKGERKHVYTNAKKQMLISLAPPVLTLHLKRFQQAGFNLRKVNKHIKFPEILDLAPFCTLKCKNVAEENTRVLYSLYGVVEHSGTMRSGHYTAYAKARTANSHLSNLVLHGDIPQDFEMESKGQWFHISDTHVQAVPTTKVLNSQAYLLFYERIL
Chain of USP10 (Q14694 whole entry): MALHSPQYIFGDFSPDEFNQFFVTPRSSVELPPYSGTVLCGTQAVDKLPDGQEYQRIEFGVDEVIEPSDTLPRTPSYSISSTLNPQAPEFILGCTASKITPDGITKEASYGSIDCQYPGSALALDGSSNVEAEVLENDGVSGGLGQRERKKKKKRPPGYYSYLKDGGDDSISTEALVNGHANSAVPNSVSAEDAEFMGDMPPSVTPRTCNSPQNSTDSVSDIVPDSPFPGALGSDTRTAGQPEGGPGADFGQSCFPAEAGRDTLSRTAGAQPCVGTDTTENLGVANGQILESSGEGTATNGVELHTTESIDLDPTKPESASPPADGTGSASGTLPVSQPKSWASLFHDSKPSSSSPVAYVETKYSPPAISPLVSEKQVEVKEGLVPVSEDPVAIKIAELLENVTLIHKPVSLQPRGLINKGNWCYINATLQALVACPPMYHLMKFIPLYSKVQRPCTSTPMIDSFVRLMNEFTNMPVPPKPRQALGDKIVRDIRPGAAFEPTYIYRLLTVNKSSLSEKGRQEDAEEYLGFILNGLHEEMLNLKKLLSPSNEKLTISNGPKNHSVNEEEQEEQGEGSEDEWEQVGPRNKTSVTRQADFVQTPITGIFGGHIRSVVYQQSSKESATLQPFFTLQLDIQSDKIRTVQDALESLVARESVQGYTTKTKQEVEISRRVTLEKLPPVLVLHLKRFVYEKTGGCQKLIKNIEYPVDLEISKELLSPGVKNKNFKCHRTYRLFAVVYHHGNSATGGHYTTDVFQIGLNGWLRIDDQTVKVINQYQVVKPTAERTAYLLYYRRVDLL
Chain of UCHL1 (P09936 whole entry, looked up): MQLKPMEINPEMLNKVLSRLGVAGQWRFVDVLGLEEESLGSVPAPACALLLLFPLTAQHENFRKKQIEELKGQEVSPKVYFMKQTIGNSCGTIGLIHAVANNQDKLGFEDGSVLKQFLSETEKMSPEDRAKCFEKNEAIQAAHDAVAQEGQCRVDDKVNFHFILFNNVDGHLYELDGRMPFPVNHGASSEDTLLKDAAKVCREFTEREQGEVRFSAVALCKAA

CCN(C(=O)CCl)C1CCCCC1
inactive: [1] -0.00402 | [2] -0.011 | [3] -0.0683 | [4] 0.00413 | [5] -0.999 | [6] 0.576 | [7] 0.0144 | [8] -0.185 | [9] -0.0855 | [10] 0.0695
